The record followed here is PubChem BioAssay (NCATS).

Assay [1] addresses Glucocorticoid receptor (Homo sapiens) (UniProt P04150). Nature of the assay: qHTS assay for small molecule agonists of glucocorticoid receptor signaling (AID 588532; active = well fitted curve in the direction sought with a large enough effect in the signal ratio, with a control signal flat; the % refers to the signal ratio;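 also: 100% = dexamethasone at 0.1 µM and 0% = DMSO only wells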). Conditions: HeLa MMTV-bla, beta-lactamase ratio, agonist, 18 h; activation: stronger effect = higher value, percent of dexamethasone control, DMSO zero. In a few lines:
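Titration series, up to 92 uM, applied to GRE-bla HeLa cells for 18 h at 37 C. Detection by CCF4 FRET substrate after 2 h at RT.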
Background: In qHTS, concentration-response curves come from the screen itself.

Assay [2] concerns the target Peroxisome proliferator-activated receptor delta (Homo sapiens) (UniProt Q03181). Nature of the assay: qHTS assay for small molecule agonists of peroxisome proliferator-activated receptor delta signaling (AID 588534).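 Also: 0% = DMSO basal wells and 100% = positive control agonist at 10 µM.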 In a few lines:
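Cells carrying a PPAR-delta beta-lactamase reporter were treated with compounds for 18 h at 37 °C in agonist mode. CCF4 fluorescence was read after 2 h; EC50 and efficacy from Hill fits.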

Assay [3] can be described thus: qHTS assay for small molecule antagonists of peroxisome proliferator-activated receptor delta signaling (AID 588535).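 Also: cells co-treated with a PPAR-delta agonist as stimulator during compound exposure.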 Conditions: HEK293T PPARd-UAS-bla, beta-lactamase FRET ratio, 18 h; 460 nm channel. In a few lines: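 Reporter: UAS-bla under PPAR-delta response element, HEK293T host. Medium: 2% charcoal/dextran FBS. Dosing: titration, 18 hrs, 37 C. Detection: CCF4, 2 hrs RT, 405 ex/460 and 530 em.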

The target of assay [4] is Peroxisome proliferator-activated receptor gamma (Homo sapiens) (UniProt P37231). As to the kind of experiment: qHTS assay for small molecule agonists of peroxisome proliferator-activated receptor gamma signaling (AID 588536; active = well fitted curve in the direction sought with a large enough effect in the signal ratio, with a control signal flat, not every such curve was filed as active; the % refers to the signal ratio;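 also: 0% = DMSO basal wells and 100% = rosiglitazone at 2 µM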). In a few lines: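 HEK293 UAS-bla reporter line, 1% charcoal/dextran FBS; titration, 16 h, 37 C; CCF4 loading 2 h RT; fluorescence 460/530 nm. Normalized to rosiglitazone 2 uM = 100%, DMSO = 0%.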

Assay [5] shares this target. Nature of the assay: qHTS assay for small molecule antagonists of peroxisome proliferator-activated receptor gamma signaling (AID 588537; active = well fitted inhibition curve with a large enough effect in the signal ratio, with a control signal flat, not every such curve was filed as active; the % refers to the signal ratio;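 also: reporter cells co-stimulated with 50 nM rosiglitazone agonist during compound treatment; % of control where 0% means no effect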). In a few lines: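 We seeded GeneBLAzer HEK293 reporter cells at 3000 per well, allowed 6-6.5 h attachment at 37 C, then co-treated with test compound titrations and 50 nM rosiglitazone overnight (16 h). Inhibition was quantified from 460/530 nm emission ratios.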

Assay [6] has as its target Vitamin D3 receptor (Homo sapiens) (UniProt P11473). Nature of the assay: qHTS assay for small molecule antagonists of vitamin D receptor signaling (AID 588541).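 Also: receptor activated by calcitriol during compound treatment; series mostly up to about 77 µM; % is scaled to controls: 0 for no effect and ±100 for the full control effect.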 In a few lines:
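VDR-UAS-bla HEK293T cells (2000/well, 2% charcoal-stripped FBS) were treated with titrated compounds plus 1-alpha,25-dihydroxyvitamin D3 (50 nM or 3 nM final) for 16 h at 37 C. CCF4 beta-lactamase fluorescence was read; Hill fits gave IC50.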

Assay [7] shares this target. As to the kind of experiment: qHTS assay for small molecule agonists of vitamin D receptor signaling (AID 588543).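 Also: 0% = DMSO basal and 100% = reference agonist control.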 In a few lines:
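Measured: β-lactamase reporter activity (CCF4, 405 nm excitation, 460/530 nm emission) in HEK293T VDR-UAS-bla cells after 16 h compound exposure at 37 °C. Normalization against 50 nM 1α,25-dihydroxyvitamin D3 and DMSO; Hill-fit EC50.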

In assay [8] the target is Retinoic acid receptor RXR-alpha (Homo sapiens) (UniProt P19793). As to the kind of experiment: qHTS assay for small molecule agonists of retinoid X receptor alpha signaling (AID 588544).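 Also: 0% = DMSO basal wells and 100% = reference agonist.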
For assay [9], the target named is Thyroid hormone receptor beta (Homo sapiens) (UniProt P10828). Nature of the assay: qHTS assay for small molecule agonists of thyroid hormone receptor beta signaling (AID 588545).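 Also: 0% = DMSO only and 100% = 10 nM T3.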 In a few lines: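 TR-UAS-bla GripTite HEK 293 cells (2500/well, medium with 2% charcoal/dextran FBS) were treated in agonist mode for 18 h at 37 C, titrated. Beta-lactamase was read by CCF4 ratio after 2 h; normalized to 10 nM T3 (100%) and DMSO, Hill-fitted for EC50 and efficacy.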

Assay [10] in a line: qHTS assay for small molecule antagonists of retinoid X receptor alpha signaling (AID 588546; active = well fitted inhibition curve with a large enough effect in the signal ratio, with a control signal flat, not every such curve was filed as active; the % refers to the signal ratio; also: potency is read from the fitted curve at half-maximal effect). Conditions: HEK293T RXRa-UAS-bla, beta-lactamase ratio, antagonist mode; measured here: W530 green channel, cytotoxicity proxy. In a few lines:
(§1)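 Beta-lactamase reporter inhibition, read as CCF4 fluorescence ratio (ex 405, em 460/530 nm) after 2 h at RT. HEK293T UAS-bla cells, 2500/well, were stimulated with 9-cis-RA at 500 or 100 nM final alongside test compound for 18 h at 37 C.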

Assay [11] addresses Thyroid hormone receptor beta (Homo sapiens) (UniProt P10828). As to the kind of experiment: qHTS assay for small molecule antagonists of thyroid hormone receptor beta signaling (AID 588547; active = well fitted inhibition curve with a large enough effect in the signal ratio, with a control signal flat, not every such curve was filed as active; the % refers to the signal ratio;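 also: cells stimulated with 0.4 nM T3 agonist during compound exposure; series mostly up to about 77 µM; % is scaled to controls: 0 for no effect and ±100 for the full control effect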). The following applies: TR-UAS-bla HEK293, beta-lactamase ratio, antagonist mode, 18 h. In a few lines: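 TR-UAS-bla GripTite HEK293 cells in 2% charcoal/dextran FBS medium were preincubated 4 h at 37 C, given compound (0.59 nM to 92 uM) plus 0.4 nM T3 (final) for 18 h, then CCF4 for 2 h at RT; Hill fit gave IC50.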

The nature of assay [12]: qHTS assay for small molecule activators of the p53 signaling pathway (AID 651743; active = well fitted activation curve with a large enough effect in the signal ratio, not every such curve was filed as active; the % refers to the signal ratio; also: potency is read from the fitted curve at half-maximal effect; as to activation: series mostly up to about 92 µM; % of control where 0% means no effect). The following applies: HCT-116 p53RE-bla, beta-lactamase FRET ratio, 16 h; activation: stronger effect = higher value. In a few lines: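 Cell-based beta-lactamase reporter (p53 response elements, HCT-116 background). After a 5-hour preincubation, cells received compound for 16 hours at 37 C; substrate development ran 2 hours at room temperature.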

Assay [13] is described as follows: qHTS assay for environmental chemicals that activate the Aryl hydrocarbon Receptor (AhR) signaling pathway (AID 651777; active = well fitted curve in the direction sought with a large enough effect; an effect the other way counts as inactive or inconclusive; also: % of control where 0% means no effect; nearly all actives have a fitted effect of over 15% in size). The following applies: 1A2-DRE human hepatoma cells, luciferase, 24 h; activation: stronger effect = higher value. In a few lines:
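Human hepatoma 1A2-DRE cells, stably carrying a dioxin response element and CYP1A2 promoter driving luciferase, were exposed to compounds for 24 hr at 37 C and 5% CO2. Luciferase signal was then read after 30 min One-Glo at room temperature.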

For assay [14], the target named is Peroxisome proliferator-activated receptor alpha (Homo sapiens) (UniProt Q07869). Nature of the assay: qHTS assay for small molecule agonists of the peroxisome proliferator-activated receptor alpha (PPARalpha) signaling pathway (AID 651778; active = well fitted curve in the direction sought with a large enough effect; an effect the other way counts as inactive or inconclusive; also: % of control where 0% means no effect). Conditions: PathHunter PPARalpha complementation, chemiluminescence, 6 h; max response: stronger effect = higher value. In a few lines:
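Cells plated at 2,000/well and held overnight at 37 C, 5% CO2, then compound added by pin tool for 6 hr; after PathHunter detection reagent and 60 min at room temperature, chemiluminescence from enzyme complementation was read.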

Assay [15] can be described thus: qHTS assay for small molecule agonists of the antioxidant response element (ARE) signaling pathway measured by Nrf2-dependant transcriptional activity (AID 720636; active = well fitted curve in the direction sought with a large enough effect in the repeat runs; an effect the other way counts as inactive or inconclusive; also: % of control where 0% means no effect). In a few lines: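 ARE-luc HepG2 cells carrying an Nrf2-responsive luciferase reporter were plated in medium with 1% dialyzed FBS, left 6 hr at 37 C to attach, then exposed to compound for 16 hr. Luciferase luminescence was read after ONE-Glo addition.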

Assay [16] is described as follows: qHTS assay for small molecule agonists of the antioxidant response element (ARE) signaling pathway measured by Nrf2-dependant transcriptional activity - cell viability counter screen (AID 720653; active = well fitted curve in the direction sought with a large enough effect in the repeat runs; an effect the other way counts as inactive or inconclusive; also: % is scaled to controls: 0 for no effect and ±100 for the full control effect). Conditions: ARE-bla HepG2 viability, CellTiter-Glo ATP luminescence, 16 h; max response: stronger effect = lower value. In a few lines: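 ARE-bla HepG2 cells (2,000/well) rested 5 hrs at 37C/5% CO2, then exposed to compounds in DMSO for 16 hrs. Viability was read in the same wells as intracellular ATP by luminescence, 30 min at room temperature after reagent addition.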

Assay [17] in a line: qHTS assay for cell viability of the p53RE-bla HCT-116 cell line (AID 743292; active = well fitted curve in the direction sought with a large enough effect; an effect the other way counts as inactive or inconclusive; also: % is scaled to controls: 0 for no effect and ±100 for the full control effect; nearly all actives have a fitted effect of over 55% in size). In a few lines:
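CellSensor p53RE-bla HCT-116 cells, 4,000/well, preincubated 5 h at 37 C, then exposed to compounds in DMSO for 16 h at 37 C. Viability read as CellTiter-Glo luminescence (intracellular ATP) after 30 min at room temperature.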

Assay [18] has as its target Nuclear receptor subfamily 1 group I member 2 (Rattus norvegicus) (UniProt Q9R1A7). Nature of the assay: qHTS assay for small molecule activators of the rat pregnane X receptor (rPXR) signaling pathway (AID 651751; call rule not given here; also: 0% is about no effect). Conditions: rPXR reporter cells, luciferase (One-Glo), 24 h.
The target of assay [19] is Retinoic acid receptor RXR-alpha (Homo sapiens) (UniProt P19793). Nature of the assay: qHTS assay for small molecule antagonists of retinoid X receptor alpha signaling (AID 588546). Also: potency is read from the fitted curve at half-maximal effect.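 As to max response: cells stimulated with 9-cis-retinoic acid as agonist; % is scaled to controls: 0 for no effect and ±100 for the full control effect.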 The following applies: HEK293T RXRa-UAS-bla, beta-lactamase ratio, antagonist mode. In a few lines:
as §1

Assay [20] in a line: qHTS assay for cell viability of HEK293 cells (AID 743288; active = well fitted curve in the direction sought with a large enough effect; an effect the other way counts as inactive or inconclusive; also: % is scaled to controls: 0 for no effect and ±100 for the full control effect; nearly all actives have a fitted effect of over 50% in size). The following applies: ATP luminescence (CellTiter-Glo), 18 h; max response: stronger effect = lower value. In a few lines: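 Luminescent ATP quantitation served as the viability read-out. Cells (parental HEK293, 2,000/well) received compounds after at least 5 h at 37 C and were exposed for 18 h before a 30 min room-temperature reagent step.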

Records with an inconclusive call do not appear. Active and inactive are the calls of the source. Unless noted, calls follow the shape of the full dose curve.

Peroxisome proliferator-activated receptor alpha (Homo sapiens), sequence (Q07869 whole entry, looked up): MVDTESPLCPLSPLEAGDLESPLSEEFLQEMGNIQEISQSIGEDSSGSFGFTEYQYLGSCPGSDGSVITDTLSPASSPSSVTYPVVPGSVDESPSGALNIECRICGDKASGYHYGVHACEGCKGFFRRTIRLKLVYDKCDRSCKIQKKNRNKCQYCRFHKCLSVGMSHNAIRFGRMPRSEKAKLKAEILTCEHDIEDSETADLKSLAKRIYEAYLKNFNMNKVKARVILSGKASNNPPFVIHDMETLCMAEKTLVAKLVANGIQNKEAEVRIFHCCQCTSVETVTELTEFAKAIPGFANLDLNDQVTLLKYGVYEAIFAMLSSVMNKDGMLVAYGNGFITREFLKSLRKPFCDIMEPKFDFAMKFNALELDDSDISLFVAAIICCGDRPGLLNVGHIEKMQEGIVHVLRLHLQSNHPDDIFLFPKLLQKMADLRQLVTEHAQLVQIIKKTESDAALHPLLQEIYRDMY
Retinoic acid receptor RXR-alpha (Homo sapiens), sequence (P19793 whole entry, looked up): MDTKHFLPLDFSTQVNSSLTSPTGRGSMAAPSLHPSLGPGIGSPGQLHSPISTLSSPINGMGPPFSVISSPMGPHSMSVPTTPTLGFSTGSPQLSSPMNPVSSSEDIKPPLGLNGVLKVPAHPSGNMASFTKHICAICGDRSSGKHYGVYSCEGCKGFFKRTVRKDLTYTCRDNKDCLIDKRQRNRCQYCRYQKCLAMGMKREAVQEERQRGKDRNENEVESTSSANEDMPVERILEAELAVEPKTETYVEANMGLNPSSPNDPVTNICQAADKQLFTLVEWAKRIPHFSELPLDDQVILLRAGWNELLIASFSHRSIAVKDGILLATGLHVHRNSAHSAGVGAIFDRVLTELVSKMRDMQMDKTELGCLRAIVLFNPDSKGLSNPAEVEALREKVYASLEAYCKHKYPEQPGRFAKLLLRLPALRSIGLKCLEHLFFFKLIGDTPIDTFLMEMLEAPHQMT
Thyroid hormone receptor beta (Homo sapiens), sequence (P10828 whole entry, looked up): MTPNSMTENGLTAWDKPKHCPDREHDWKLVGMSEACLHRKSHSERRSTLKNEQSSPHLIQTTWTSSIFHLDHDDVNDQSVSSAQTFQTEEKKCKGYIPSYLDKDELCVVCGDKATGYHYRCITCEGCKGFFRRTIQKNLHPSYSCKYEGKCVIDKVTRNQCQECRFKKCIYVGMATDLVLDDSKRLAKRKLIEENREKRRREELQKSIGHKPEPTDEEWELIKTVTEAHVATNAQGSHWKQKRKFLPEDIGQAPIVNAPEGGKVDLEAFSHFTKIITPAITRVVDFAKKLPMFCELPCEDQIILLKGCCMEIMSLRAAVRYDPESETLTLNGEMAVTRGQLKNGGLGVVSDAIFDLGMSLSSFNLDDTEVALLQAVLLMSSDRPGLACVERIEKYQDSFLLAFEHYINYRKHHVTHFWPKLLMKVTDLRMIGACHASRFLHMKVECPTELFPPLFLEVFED
Peroxisome proliferator-activated receptor delta (Homo sapiens), sequence (Q03181 whole entry, looked up): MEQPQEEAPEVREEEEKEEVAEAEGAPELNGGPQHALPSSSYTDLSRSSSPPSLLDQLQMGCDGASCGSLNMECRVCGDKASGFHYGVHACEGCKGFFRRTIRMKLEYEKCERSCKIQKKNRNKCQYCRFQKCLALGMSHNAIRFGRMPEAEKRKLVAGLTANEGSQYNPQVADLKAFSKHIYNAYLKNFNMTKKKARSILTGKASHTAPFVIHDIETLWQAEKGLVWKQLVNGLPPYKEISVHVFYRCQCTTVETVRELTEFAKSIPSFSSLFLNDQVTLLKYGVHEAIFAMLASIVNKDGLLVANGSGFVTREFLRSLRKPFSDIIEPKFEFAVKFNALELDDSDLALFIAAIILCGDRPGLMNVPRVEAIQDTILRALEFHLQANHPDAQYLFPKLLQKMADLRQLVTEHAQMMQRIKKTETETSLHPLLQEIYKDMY
Glucocorticoid receptor (Homo sapiens), sequence (P04150 whole entry, looked up): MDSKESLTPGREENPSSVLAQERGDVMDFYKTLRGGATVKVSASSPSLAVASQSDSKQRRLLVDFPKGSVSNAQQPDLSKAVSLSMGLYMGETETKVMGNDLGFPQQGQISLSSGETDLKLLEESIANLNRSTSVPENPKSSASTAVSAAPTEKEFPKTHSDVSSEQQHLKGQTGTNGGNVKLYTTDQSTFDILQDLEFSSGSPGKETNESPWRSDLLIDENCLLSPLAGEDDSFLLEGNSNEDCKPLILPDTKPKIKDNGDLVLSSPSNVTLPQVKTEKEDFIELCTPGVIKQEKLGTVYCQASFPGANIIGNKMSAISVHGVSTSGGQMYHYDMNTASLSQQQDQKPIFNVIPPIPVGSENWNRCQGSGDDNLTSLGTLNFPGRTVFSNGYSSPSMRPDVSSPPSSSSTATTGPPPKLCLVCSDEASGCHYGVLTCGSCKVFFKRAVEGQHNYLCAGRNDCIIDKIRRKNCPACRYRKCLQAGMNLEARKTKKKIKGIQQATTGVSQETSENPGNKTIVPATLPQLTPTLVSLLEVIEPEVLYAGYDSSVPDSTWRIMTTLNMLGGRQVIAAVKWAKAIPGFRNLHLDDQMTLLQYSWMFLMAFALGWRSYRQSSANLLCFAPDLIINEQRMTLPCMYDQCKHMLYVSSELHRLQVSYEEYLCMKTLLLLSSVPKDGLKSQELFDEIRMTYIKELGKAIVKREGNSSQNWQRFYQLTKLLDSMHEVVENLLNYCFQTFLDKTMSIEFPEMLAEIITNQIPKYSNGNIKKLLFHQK
Vitamin D3 receptor (Homo sapiens), sequence (P11473 whole entry, looked up): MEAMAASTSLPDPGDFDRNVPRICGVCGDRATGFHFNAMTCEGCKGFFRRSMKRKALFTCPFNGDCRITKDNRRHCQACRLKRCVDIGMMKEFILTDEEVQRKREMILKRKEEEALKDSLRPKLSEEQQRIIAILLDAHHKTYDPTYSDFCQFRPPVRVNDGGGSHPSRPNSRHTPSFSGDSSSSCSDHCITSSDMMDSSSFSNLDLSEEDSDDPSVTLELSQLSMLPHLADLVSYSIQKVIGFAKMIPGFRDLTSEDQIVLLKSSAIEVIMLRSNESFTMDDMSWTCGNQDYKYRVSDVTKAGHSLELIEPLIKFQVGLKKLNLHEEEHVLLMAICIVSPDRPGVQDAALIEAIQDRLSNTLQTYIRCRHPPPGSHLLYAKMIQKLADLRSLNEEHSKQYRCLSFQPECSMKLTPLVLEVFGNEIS
Peroxisome proliferator-activated receptor gamma (Homo sapiens), sequence (P37231 whole entry, looked up): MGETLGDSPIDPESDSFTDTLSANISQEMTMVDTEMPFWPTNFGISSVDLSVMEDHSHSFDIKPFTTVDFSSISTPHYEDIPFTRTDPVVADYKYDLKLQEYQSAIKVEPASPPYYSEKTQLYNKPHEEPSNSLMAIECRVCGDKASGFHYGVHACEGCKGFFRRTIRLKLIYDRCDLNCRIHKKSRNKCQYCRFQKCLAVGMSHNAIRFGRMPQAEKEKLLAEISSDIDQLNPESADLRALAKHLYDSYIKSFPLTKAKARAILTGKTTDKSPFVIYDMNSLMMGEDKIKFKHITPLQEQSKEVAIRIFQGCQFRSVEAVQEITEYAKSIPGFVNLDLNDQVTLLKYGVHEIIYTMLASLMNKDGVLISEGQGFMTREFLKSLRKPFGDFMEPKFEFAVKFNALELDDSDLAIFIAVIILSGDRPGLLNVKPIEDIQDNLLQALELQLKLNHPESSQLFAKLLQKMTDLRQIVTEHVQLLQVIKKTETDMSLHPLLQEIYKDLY
Nuclear receptor subfamily 1 group I member 2 (Rattus norvegicus), sequence (Q9R1A7 whole entry, looked up): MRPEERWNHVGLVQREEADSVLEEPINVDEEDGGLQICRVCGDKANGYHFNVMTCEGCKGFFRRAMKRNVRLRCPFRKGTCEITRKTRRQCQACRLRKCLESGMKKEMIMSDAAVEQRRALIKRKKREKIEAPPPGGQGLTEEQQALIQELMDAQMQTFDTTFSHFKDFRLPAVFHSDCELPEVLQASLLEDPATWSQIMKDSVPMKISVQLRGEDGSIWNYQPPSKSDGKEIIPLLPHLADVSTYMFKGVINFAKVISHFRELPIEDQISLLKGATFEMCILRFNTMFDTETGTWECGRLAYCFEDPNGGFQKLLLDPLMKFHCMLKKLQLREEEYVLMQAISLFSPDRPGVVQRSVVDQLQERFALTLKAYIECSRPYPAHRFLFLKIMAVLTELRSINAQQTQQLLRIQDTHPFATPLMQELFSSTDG

Consider `CCOP(N)(=O)Oc1ccc(SC)c(C)c1` (stereo not given), for which the activation in assay [1] is -9.53% (inactive); in assay [12] it was -1.01% (inactive); in assay [13], 0.564% (inactive). Moreover, the compound was classed as inactive in [2] and in assay [7]. For the same compound, the max response in [3] is 41.4%; in assay [10] it was -11.1%; in assay [14] it was -3.39% (inactive); in assay [16] it was -8.16% (inactive); in assay [18], 4.69% (inactive). For the same compound, the Potency result in [4], in assay [5], in [6], in assay [8], in [9] and in assay [15] was “inactive” each time. In addition, in assay [17], the Potency entry was “inactive”. Moreover, in assay [11], the activity change % (negative = inhibition) was -15.7% (inactive).

With `CCNP(=S)(OC)O/C(C)=C/C(=O)OC(C)C` (stereo not given), the activation in assay [1] is -6.1% (inactive); in assay [12], -1.45% (inactive). In addition, the Potency entry in assay [4], in [5], in [6], in assay [8], in assay [9] and in assay [15] was “inactive” throughout. Moreover, the compound was called inactive in [7]. Besides, the max response in assay [10] is -11.8%; in [19] it was 3.14% (inactive); in assay [14], -0.524% (inactive); in assay [16] it was -7.95% (inactive); in assay [20] it was -5.26% (inactive).

For `CCOP(=S)(NC(C)C)Oc1ccccc1C(=O)OC(C)C` (stereo not given), the activation in assay [1] is -0.106% (inactive); in assay [12], 2.9% (inactive); in [13], 4.48% (inactive). Further, the call in assay [2] and in assay [7] was inactive. For the same compound, the max response is -3.59% in assay [3]; -9.07% in assay [10]; -31.4% (inactive) in assay [19]; -0.429% (inactive) in assay [14]; -14.9% (inactive) in [16]. The Potency entry in assay [4], in assay [5], in [6], in assay [9], in assay [15] and in [17] was “inactive” in each case. In [11], the activity change % (negative = inhibition) is 1.38% (inactive).

Turning to `O=S(=O)(c1ccc(O)cc1)c1ccc(O)cc1`, the activation in assay [1] was -0.412% (inactive); in assay [12] it was -2.48% (inactive); in assay [13], -1.25% (inactive). Besides, the compound was called inactive in assay [2] and in [7]. In addition, the max response in [3] was 45.2%; in assay [10] it was -5.39%; in assay [19], 15.4% (inactive); in assay [14], -4.37% (inactive); in assay [16], -5.42% (inactive); in assay [18], -2.78% (inactive). The Potency entry in assay [4], in assay [5], in assay [6], in [8], in assay [9] and in assay [15] was “inactive” throughout. The Potency entry in assay [17] is “inactive”. Besides, the activity change % (negative = inhibition) in assay [11] was 5% (inactive).

As to `COC(=O)c1sccc1S(=O)(=O)NC(=O)Nc1nc(C)nc(OC)n1`, the activation in assay [1] was -2.71% (inactive); in assay [13] it was 0.948% (inactive). Besides, the outcome in [2] and in assay [7] was inactive. In addition, the max response is -31.9% in assay [3]; -1.17% in assay [10]; -14.7% (inactive) in [19]; -0.482% (inactive) in assay [14]; 2.61% (inactive) in [16]; -12% (inactive) in assay [20]. In [18], the max response was 3.77% (inactive). Also, the Potency entry in assay [4], in assay [5], in assay [6], in assay [8], in assay [9] and in assay [15] was “inactive” throughout. Further, the Potency result in [17] is “inactive”.

Turning to `CC1(c2ccc(Oc3ccccc3)cc2)OC(=O)N(Nc2ccccc2)C1=O` (stereo not given), the outcome in assay [2] and in assay [7] was inactive. Further, the max response in assay [10] was 19.6%; in assay [14], 11.6% (inactive); in assay [16], -28.5% (inactive). In addition, the Potency in [19] was 31.6 µM (active); in [12], 5.01 µM (active). Besides, the activation in assay [13] is 4.76% (inactive). In addition, the Potency result in assay [15] was “inactive”.
